Our source for the outcome and AC50 values is PubChem BioAssay (EPA / NIEHS).

Results filed as inconclusive are left out. Activity calls are given as the source filed them. The calls were made as follows, unless noted: active = hit-call score of the fitted dose curve at least 0.9, where 1 is the maximum; inactive = score below 0.9.

Test [1] deals with Paired box protein Pax-6 (Homo sapiens) (UniProt P26367). Nature of the test: ATG_Pax6_CIS: Attagene CIS-FACTORIAL HepG2 Assay for human Paired Box 6 (PAX6) (AID 2282956). The note with it: HepG2 CIS-FACTORIAL PAX6 reporter transcription, RNA readout; actives raise or lower the signal. The essentials:
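Read-out is reporter transcript level, measured by RT-PCR with fluorescent primer extension and capillary electrophoresis after 24 h dosing of transfected HepG2 cells. Activity in either direction fitted relative to DMSO control.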

Test [2] in a line: ATG_PXRE_CIS: Attagene CIS-FACTORIAL HepG2 Assay for human Pregnane X Receptor Element (PXRE) (AID 2282957). The note with it: HepG2 Attagene CIS-FACTORIAL PXRE reporter, mRNA; actives raise or lower the signal. In a few lines: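 Reporter transcripts under endogenous PXR-responsive cis-regulation quantified from total RNA of transfected HepG2 cells 24 h post-dosing, via RT-PCR with fluorescent primer extension and capillary electrophoresis. Gain or loss of signal fitted against DMSO baseline.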

Test [3] in a line: ATG_RORE_CIS: Attagene CIS-FACTORIAL HepG2 Assay for human RAR-related Orphan Receptor Element (RORE) (AID 2282959). The conditions noted are these: HepG2 Attagene cis-factorial RORE reporter, mRNA; actives raise or lower the signal. The essentials: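 Transient MRTU transfection of human HepG2 liver cells (FuGene 6); 24 h compound exposure; TriZol RNA, oligo(dT) RT, PCR, FAM labeling, HpaI cut, CE fragment analysis. DMSO = negative control/baseline.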

Test [4] is described as follows: ATG_Sox_CIS: Attagene CIS-FACTORIAL HepG2 Assay for human SRY-box transcription factor (SOX) (AID 2282960). The note with it: HepG2 Attagene cis-factorial SOX reporter, mRNA; actives raise or lower the signal. In a few lines:
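Endogenous factor activity in human liver HepG2 cells carrying transfected cis-regulated reporter units. RNA taken 24 h post-dose, reverse-transcribed, PCR-amplified and sized by capillary electrophoresis. Gain or loss of signal fitted relative to DMSO.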

Test [5] has as its target Transcription factor Sp1 (Homo sapiens) (UniProt P08047). Nature of the test: ATG_Sp1_CIS: Attagene CIS-FACTORIAL HepG2 Assay for human Specificity Protein 1 (Sp1) (AID 2282961). The conditions noted are these: HepG2 Sp1 cis-reporter transcription, actives raise or lower the signal. In a few lines:
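Transient MRTU-transfected HepG2, 24 h compound exposure. Total RNA → oligo(dT) RT → PCR of reporter → 6-FAM primer extension → HpaI digest → CE. Endpoint fitted both directions vs DMSO.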

A short description of test [6]: ATG_SREBP_CIS: Attagene CIS-FACTORIAL HepG2 Assay for human Sterol Regulatory Element Binding (SREBP) (AID 2282962). The note with it: HepG2 Attagene cis-factorial SREBP reporter, mRNA; actives raise or lower the signal. The essentials:
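Endogenous SREBP activity read as cis-element-driven reporter transcript in transiently transfected HepG2, 24 h post-dosing; quantified via RT-PCR plus capillary electrophoresis of fluorescent fragments. Gain or loss of signal fitted relative to DMSO baseline.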

Test [7] has as its target Signal transducer and activator of transcription 3 (Homo sapiens) (UniProt P40763). Nature of the test: ATG_STAT3_CIS: Attagene CIS-FACTORIAL HepG2 Assay for human Signal Transducer and Activator of Transcription 3 (STAT3) (AID 2282963). The note with it: HepG2, Attagene cis-factorial STAT3 reporter transcription; actives raise or lower the signal. The essentials: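 Fluorescence intensity of 6-FAM-labelled reporter fragments, separated by capillary electrophoresis after RT-PCR, gave the signal. Cells were HepG2 transfected with cis-element reporter units and treated 24 h; fitting was bidirectional relative to DMSO.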

The nature of test [8]: ATG_TA_CIS: Attagene CIS-FACTORIAL HepG2 Assay for human TA Basal Promoter (AID 2282964). The conditions noted are these: HepG2 Attagene CIS-factorial TA basal promoter reporter; actives raise or lower the signal. In a few lines:
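Multiplexed mRNA reporter assay, HepG2, 24 h. Reporter cDNA amplified, 6-FAM primer-extended, HpaI-cut, CE-sized; DMSO = negative control and baseline.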

Test [9] can be described thus: ATG_TCF_b_cat_CIS: Attagene CIS-FACTORIAL HepG2 Assay for human T-Cell-Factor with beta-catenin (TCF/b-cat) (AID 2282965). The note with it: HepG2 TCF/beta-catenin cis-reporter transcription, actives raise or lower the signal. In a few lines:
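HepG2 cells transiently transfected with cis-promoter-driven multiplexed reporter units; reporter mRNA measured 24 h after dosing by RT-PCR, FAM labelling, HpaI digestion and capillary electrophoresis. Bidirectional fitting relative to DMSO baseline.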

Test [10] can be described thus: ATG_TAL_CIS: Attagene CIS-FACTORIAL HepG2 Assay for human TAL Basal Promoter (AID 2282966).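 Also: background control endpoint measuring basal TAL promoter reporter mRNA not a specific factor.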 The conditions noted are these: HepG2 Attagene cis-factorial TAL promoter reporter; actives raise or lower the signal. In a few lines:
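Background-control endpoint: basal TAL promoter reporter transcripts in transiently transfected HepG2, measured 24 h after dosing. Read-out by RT-PCR with fluorescent primer extension and capillary electrophoresis; gain or loss of signal fitted relative to DMSO.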

Test [11] can be described thus: ATG_TGFb_CIS: Attagene CIS-FACTORIAL HepG2 Assay for human Transforming Growth Factor (TGF) (AID 2282967). The conditions noted are these: HepG2 Attagene CIS TGFb reporter, mRNA transcription; actives raise or lower the signal. The essentials: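 Transcript-level reporter readout: HepG2 transfectants, 24 h exposure, RNA to cDNA, reporter-specific PCR, fluorescent primer extension, capillary sizing against ROX standards. Gain- or loss-of-signal relative to DMSO.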

Test [12] in a line: ATG_VDRE_CIS: Attagene CIS-FACTORIAL HepG2 Assay for human Vitamin D Receptor Element (VDRE) (AID 2282968). The conditions noted are these: HepG2 VDRE cis-reporter transcription, actives raise or lower the signal. The essentials: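 Compounds were applied for 24 h to HepG2 cells transfected with promoter-regulated reporter units. Total RNA was reverse-transcribed, and reporter amplicons were fluorescently labelled and sized by capillary electrophoresis.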

In test [13] the target is X-box-binding protein 1 (Homo sapiens) (UniProt P17861). Nature of the test: ATG_Xbp1_CIS: Attagene CIS-FACTORIAL HepG2 Assay for human X-box Binding Protein 1 (XBP1) (AID 2282972). The note with it: HepG2 XBP1 cis-element reporter, Attagene multiplex; actives raise or lower the signal. The essentials: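 Reporter transcripts were quantified by RT-PCR with fluorescent primer extension and capillary electrophoresis after 24 h chemical exposure. Cells: transiently transfected HepG2 carrying cis-regulated reporter constructs; data fitted bidirectionally relative to DMSO.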
Sequence of X-box-binding protein 1 (Homo sapiens) (P17861 whole entry, looked up): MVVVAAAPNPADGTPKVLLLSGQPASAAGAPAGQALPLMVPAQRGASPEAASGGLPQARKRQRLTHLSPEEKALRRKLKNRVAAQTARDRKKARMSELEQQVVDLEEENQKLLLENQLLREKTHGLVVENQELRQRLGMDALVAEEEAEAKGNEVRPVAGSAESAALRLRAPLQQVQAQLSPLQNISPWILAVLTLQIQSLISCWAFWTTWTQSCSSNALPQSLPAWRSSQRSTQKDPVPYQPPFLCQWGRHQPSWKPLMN

A short description of test [14]: ATG_M_19_TRANS: Attagene TRANS-FACTORIAL HepG2 Assay for M19 Transcription Factor (Internal Marker) (AID 2282974; active = hit-call score of the fitted dose curve at least 0.9, where 1 is the maximum). The note with it: HepG2 Attagene TRANS-FACTORIAL M19 internal marker reporter. In a few lines: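 Fluorescence of 6-FAM-labelled reporter cDNA fragments, separated by capillary electrophoresis, served as the readout. These derived from HepG2 cells carrying transfected GAL4-UAS reporter units after 24 h dosing, with DMSO as negative control.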

The target in test [15] is Nuclear receptor subfamily 1 group I member 3 (Homo sapiens) (UniProt Q14994). Nature of the test: ATG_CAR_TRANS: Attagene TRANS-FACTORIAL HepG2 Assay for human Constitutive Androstane Receptor (CAR) (AID 2282969; active = hit-call score of the fitted dose curve at least 0.9, where 1 is the maximum;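 also: activators raise reporter mRNA above DMSO so AC50 marks induction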). The conditions noted are these: HepG2 Attagene TRANS-FACTORIAL CAR reporter. In a few lines: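 Transiently transfected HepG2, multiplex TRANS reporters (CAR-Gal4 chimera driving GAL4-UAS reporter). 24 h dosing. Readout: reporter transcript by RT-PCR + capillary electrophoresis, fluorescence intensity; positive direction vs DMSO.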
Sequence of Nuclear receptor subfamily 1 group I member 3 (Homo sapiens) (Q14994 whole entry, looked up, the tested form may be a part): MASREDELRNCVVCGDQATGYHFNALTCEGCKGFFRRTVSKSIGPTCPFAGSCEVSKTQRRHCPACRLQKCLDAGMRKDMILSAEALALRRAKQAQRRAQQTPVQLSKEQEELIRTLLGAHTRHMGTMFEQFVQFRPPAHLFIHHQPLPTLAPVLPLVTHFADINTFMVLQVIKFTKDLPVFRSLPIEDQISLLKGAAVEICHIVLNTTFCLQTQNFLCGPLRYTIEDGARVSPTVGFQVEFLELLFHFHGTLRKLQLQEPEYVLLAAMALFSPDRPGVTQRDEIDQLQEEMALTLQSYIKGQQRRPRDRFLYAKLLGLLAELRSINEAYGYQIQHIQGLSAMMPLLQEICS

The target of test [16] is Estrogen-related receptor gamma (Homo sapiens) (UniProt P62508). Nature of the test: ATG_ERRg_TRANS: Attagene TRANS-FACTORIAL HepG2 Assay for human Estrogen-Related Receptor gamma (ERRg) (AID 2282977; active = hit-call score of the fitted dose curve at least 0.9, where 1 is the maximum;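 also: hits increase reporter signal over DMSO so potencies reflect activators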). The conditions noted are these: HepG2 Attagene TRANS reporter, ERRg transactivation. The essentials:
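Induction of reporter transcripts through a chimeric NR-Gal4 protein is quantified in transfected human HepG2 liver cells after 24 h chemical exposure, using RT-PCR with capillary electrophoresis detection and DMSO as baseline.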

A short description of test [17]: ATG_GAL4_TRANS: Attagene TRANS-FACTORIAL HepG2 Assay for GAL4 (Internal Marker) (AID 2282976; active = hit-call score of the fitted dose curve at least 0.9, where 1 is the maximum). The note with it: HepG2 Attagene TRANS GAL4 internal marker reporter. In a few lines: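 In transfected human HepG2 liver cells dosed 24 h, GAL4 reporter mRNA serves as a baseline marker. Detection by RT-PCR with fluorescent capillary electrophoresis, activity fitted upward relative to DMSO.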

Sequence of Transcription factor Sp1 (Homo sapiens) (P08047 whole entry, looked up): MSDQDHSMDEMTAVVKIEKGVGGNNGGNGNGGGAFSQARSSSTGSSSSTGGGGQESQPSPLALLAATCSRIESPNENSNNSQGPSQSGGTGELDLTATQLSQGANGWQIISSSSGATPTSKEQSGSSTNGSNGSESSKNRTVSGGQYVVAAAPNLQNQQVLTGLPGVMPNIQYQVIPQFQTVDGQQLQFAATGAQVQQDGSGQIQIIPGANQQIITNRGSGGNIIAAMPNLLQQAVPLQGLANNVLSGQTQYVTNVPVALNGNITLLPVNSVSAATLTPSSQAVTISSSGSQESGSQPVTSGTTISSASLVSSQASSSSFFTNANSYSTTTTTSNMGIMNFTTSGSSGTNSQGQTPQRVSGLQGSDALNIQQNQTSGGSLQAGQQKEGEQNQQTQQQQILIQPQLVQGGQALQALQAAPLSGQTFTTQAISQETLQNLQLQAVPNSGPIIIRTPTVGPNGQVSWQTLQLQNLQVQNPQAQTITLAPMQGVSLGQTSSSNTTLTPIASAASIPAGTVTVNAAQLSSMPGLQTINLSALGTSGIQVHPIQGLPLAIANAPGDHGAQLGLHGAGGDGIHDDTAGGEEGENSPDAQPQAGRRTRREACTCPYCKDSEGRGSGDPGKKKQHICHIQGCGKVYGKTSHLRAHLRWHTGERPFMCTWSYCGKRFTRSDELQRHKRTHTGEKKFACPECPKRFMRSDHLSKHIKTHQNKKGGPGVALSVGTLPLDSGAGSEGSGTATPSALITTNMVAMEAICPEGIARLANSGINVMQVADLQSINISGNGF
Sequence of Signal transducer and activator of transcription 3 (Homo sapiens) (P40763 whole entry, looked up, the tested form may be a part): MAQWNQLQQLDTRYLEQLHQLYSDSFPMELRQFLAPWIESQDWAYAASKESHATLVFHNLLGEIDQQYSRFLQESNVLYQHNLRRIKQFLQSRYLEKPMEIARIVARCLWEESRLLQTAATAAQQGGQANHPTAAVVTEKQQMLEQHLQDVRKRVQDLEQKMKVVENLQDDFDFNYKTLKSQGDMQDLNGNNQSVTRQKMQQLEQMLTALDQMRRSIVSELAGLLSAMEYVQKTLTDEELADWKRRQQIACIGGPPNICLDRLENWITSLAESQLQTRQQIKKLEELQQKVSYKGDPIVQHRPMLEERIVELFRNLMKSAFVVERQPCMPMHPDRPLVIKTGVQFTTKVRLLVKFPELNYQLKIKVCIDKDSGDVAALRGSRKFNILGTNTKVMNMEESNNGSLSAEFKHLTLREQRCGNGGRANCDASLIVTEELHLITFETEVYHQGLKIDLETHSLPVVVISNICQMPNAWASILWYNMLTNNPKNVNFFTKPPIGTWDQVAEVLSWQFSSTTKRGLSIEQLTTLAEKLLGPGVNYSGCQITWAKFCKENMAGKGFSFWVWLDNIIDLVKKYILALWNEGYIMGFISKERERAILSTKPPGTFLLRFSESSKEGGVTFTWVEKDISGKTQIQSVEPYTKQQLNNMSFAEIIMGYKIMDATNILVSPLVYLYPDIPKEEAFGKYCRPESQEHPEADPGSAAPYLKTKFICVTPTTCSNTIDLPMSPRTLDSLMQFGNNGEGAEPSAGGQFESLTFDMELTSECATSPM
Sequence of Paired box protein Pax-6 (Homo sapiens) (P26367 whole entry, looked up): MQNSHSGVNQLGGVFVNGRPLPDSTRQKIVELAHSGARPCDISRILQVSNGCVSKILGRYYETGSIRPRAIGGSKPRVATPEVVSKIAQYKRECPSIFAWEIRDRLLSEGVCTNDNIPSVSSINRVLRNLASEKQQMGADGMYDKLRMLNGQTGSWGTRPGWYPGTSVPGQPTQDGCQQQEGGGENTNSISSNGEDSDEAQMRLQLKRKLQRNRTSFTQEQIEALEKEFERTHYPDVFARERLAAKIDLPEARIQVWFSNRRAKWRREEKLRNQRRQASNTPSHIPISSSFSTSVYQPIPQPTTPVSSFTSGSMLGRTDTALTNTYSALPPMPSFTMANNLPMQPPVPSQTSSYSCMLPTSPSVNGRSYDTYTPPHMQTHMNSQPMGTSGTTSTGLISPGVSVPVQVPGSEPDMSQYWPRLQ
Sequence of Estrogen-related receptor gamma (Homo sapiens) (P62508 whole entry, looked up, the tested form may be a part): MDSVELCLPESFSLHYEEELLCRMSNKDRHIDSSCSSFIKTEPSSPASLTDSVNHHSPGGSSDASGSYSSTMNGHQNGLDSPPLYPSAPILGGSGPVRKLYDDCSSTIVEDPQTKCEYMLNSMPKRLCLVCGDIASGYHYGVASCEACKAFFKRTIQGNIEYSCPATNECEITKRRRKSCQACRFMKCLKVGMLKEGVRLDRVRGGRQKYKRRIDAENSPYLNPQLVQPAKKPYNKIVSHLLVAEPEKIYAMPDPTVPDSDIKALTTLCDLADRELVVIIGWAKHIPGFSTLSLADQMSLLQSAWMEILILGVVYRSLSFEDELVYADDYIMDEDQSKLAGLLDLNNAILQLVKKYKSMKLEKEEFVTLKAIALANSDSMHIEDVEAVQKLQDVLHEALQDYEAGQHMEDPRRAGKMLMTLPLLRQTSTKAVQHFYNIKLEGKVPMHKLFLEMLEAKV

With `O=Cc1ccco1`, the call in test [1], in test [2], in test [3], in test [4], in test [5] and in test [6] was inactive. Also, the outcome in test [7], in test [8], in test [9], in [10], in test [11] and in [12] was inactive. Also, the call in [13] and in [14] was inactive.
On to `Cc1cccc(N)c1N`, for which the AC50 in [1] is 106 µM (active); in test [3] it was 106 µM (active); in test [9], 190 µM (active); in test [12], 106 µM (active); in test [13], 150 µM (active). For the same compound, the call in [2], in [4], in test [5], in test [6], in [7] and in test [8] was inactive. The compound was called inactive in [10], in test [11], in test [15] and in test [16].
Regarding `Cc1ccc(N)cc1`, the call in test [1], in test [2], in [3], in test [4], in test [5] and in test [6] was inactive. Further, the compound was classed as inactive in test [7], in test [8], in test [9], in test [10], in [11] and in [15]. The call in [13], in [14] and in test [16] was inactive.
As for `[As]#[In]`, the compound was classed as inactive in test [1], in test [3], in test [4], in [5], in test [6] and in test [7]. The result in [8], in [9], in test [10], in [11], in test [13] and in test [17] was inactive. The concentration at half-maximal activity (AC50) in [2] is 49.9 µM (active).
With `CS(=O)(=O)NC(=O)c1cc(Oc2ccc(C(F)(F)F)cc2Cl)ccc1[N+](=O)[O-]`, the outcome in test [1], in test [3], in test [4], in test [5], in test [6] and in test [7] was inactive. In addition, the outcome in test [8], in test [9], in test [10], in [11], in test [12] and in test [13] was inactive. Besides, the result in test [14] and in test [17] was inactive. The AC50 in test [2] is 8.23 µM (active).

By AC50 is commonly meant the midpoint of the concentration-response curve, whichever way the signal moves.
